This is part of a sample that, as a whole, favours compounds with a hit. Of some 83,000 tested, about 20% had one in any assay.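 Treatment: one concentration, 48 hours, 96-well format. Scoring: percent growth, with anything below 10 considered active.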 Calls of active or inactive are those of the source.

The test system of this experiment is SK-MEL-2 melanoma. Nature of the experiment: NCI-60 one-dose screen, 48 h (100 = growth as untreated, 0 = no growth, -100 = all killed). Conditions: 10 µM unless noted.
`COc1cc2c(cc1O)CC[C@@H]1[C@@H]2CC[C@]2(C)[C@@H](NCCN(C)C)CC[C@@H]12`: the growth was -95.7% (active).

Turning to `COc1cccc2c1C(=O)c1c(O)c3c(c(O)c1C2=O)C[C@](O)(C(=O)CO)C[C@H]3O[C@@H]1C[C@@H](NC(=O)CCCN(C)C2(c3ccc(F)cc3)CC3CCC2C3)[C@H](O)[C@@H](C)O1` (stereo partly drawn), the growth was 47.1% (inactive).

Consider `O=c1cc(CSc2nnc(SCc3cc(=O)oc4c3ccc3ccccc34)o2)c2ccc3ccccc3c2o1`, for which the growth is 87.8% (inactive).

In the case of `COc1cc2c(cc1O)CC[C@@H]1[C@@H]2CC[C@]2(C)[C@@H](OCCN(C)C)CC[C@@H]12`, the growth is 25.8% (inactive).

For the compound `COc1ccc(-c2nnc(SCC(=O)c3ccc(Cl)cc3)o2)cc1`, the growth was 104% (inactive).

For `NC(=NCCCOc1ccc(Cl)cc1)Nc1ccc(C(F)(F)F)cc1`, the growth was 41.3% (inactive).

For the compound `CCCCC[C@H]1C/C=C2/C(=O)C=C[C@@H]2C/C=C\CCCC(=O)O1`, the growth is -75.9% (active).

For the compound `CNC(=O)c1cc(Oc2ccc(NC(=O)Nc3ccc(Cl)c(OC(F)(F)F)c3)c(F)c2)ccn1`, the growth was 14.4% (inactive).

As for `COc1ccc2c(c1)C(=O)/C(=C/c1cccnc1)CC2`, the growth was 97.7% (inactive).

As for `COc1cccc(-c2nc(SCC(=O)Nc3ccc(C(=O)/C=C/c4ccc(OC)c(OC)c4)cc3)[nH]c(=O)c2C#N)c1`, the growth is 96.6% (inactive).

As to `CCCn1c(=O)[nH]c(N)c([C@H]2c3ccccc3Oc3[nH]c(=O)n(CCC)c(=O)c32)c1=O`, the growth was 92% (inactive).

Regarding `C=C1C(=O)O[C@H]2[C@H]1CC/C(COC(=O)NCc1ccc(OC)c(OC)c1)=C\CC[C@@]1(C)O[C@@H]21`, the growth was 85.1% (inactive).

Regarding `N#CN1CC[C@H](C(=O)Nc2cc3cc(C(N)=O)ccc3cn2)C1`, the growth is -64.3% (active).

For `O=C1c2c(O)cc(O)cc2-c2c(-c3ccc(O)cc3)oc3cc(O)cc1c23`, the growth was 72.3% (inactive).

As to `O=C1/C(=C/c2ccccc2O)N=C2SCCCN12`, the growth was 95.6% (inactive).

With `COc1ccc(CN2c3ccccc3Sc3ccccc32)c(C(F)(F)F)c1`, the growth is 3.52% (active).

`COc1ccc(-c2nc(SCC(=O)Nc3ccc(C(=O)/C=C/c4ccc(Cl)cc4)cc3)[nH]c(=O)c2C#N)cc1`: the growth is 100% (inactive).

Take `COc1ccc2c(c1)CC/C(=C\c1cncc(Br)c1)C2=O`: the growth is 95.1% (inactive).

As for `COc1ccc2c(c1)C(=O)/C(=C/c1ccccn1)CC2`, the growth was 81.3% (inactive).

`Cc1nc(Nc2ccc(F)c(Cl)c2)sc1C(=O)O`: the growth is 10.7% (inactive).

`CCOC(=O)c1sc(Nc2ccc(Cl)cc2)nc1C`: the growth is -0.883% (active).

`CC(=O)c1cc(C(=O)c2ccc3c(c2)Sc2ccccc2N3)n2ccccc12`: the growth is 20.3% (inactive).

With `CC(=O)O[C@H]1C(=O)[C@@]2(C)[C@H]([C@H](OC(=O)c3ccccc3)[C@]3(O)C[C@H](OC(=O)[C@H](OC(=O)CCC(=O)OC4CCC(S/N=C(N)/N=C(\N)N(C)C)CC4)[C@@H](NC(=O)c4ccccc4)c4ccccc4)C(C)=C1C3(C)C)[C@]1(OC(C)=O)CO[C@@H]1C[C@@H]2O` (stereo partly drawn), the growth is 12.8% (inactive).

In the case of `CC(=O)OC[C@H]1O[C@H](OC(C)=O)[C@H](NC(=O)/C=C/CCl)[C@@H](OC(C)=O)[C@@H]1OC(C)=O`, the growth is 66.6% (inactive).

`COc1cc(-c2nc(C(=O)NCC(=O)NO)nn2-c2ccc(Cl)cc2)cc(OC)c1OC`: the growth is 95.4% (inactive).

As to `C=C1C(=O)O[C@H]2[C@H]1CC/C(COC(=O)NCCc1ccc(OC)c(OC)c1)=C\CC[C@@]1(C)O[C@@H]21`, the growth is 83% (inactive).

Take `CC/C=C\C[C@H](O)C/C=C1/C(=O)C=C[C@@]1(C)C/C=C\CCCC(=O)OC`: the growth was 103% (inactive).

Regarding `Cc1ccc2oc(=O)cc(C3c4ccc([nH]4)C(c4cc(=O)oc5ccc(C)cc45)c4ccc([nH]4)C(c4cc(=O)oc5ccc(C)cc45)c4ccc([nH]4)C(c4cc(=O)oc5ccc(C)cc45)c4ccc3[nH]4)c2c1` (stereo not drawn), the growth is -73.1% (active).

As to `COc1cccc2c1C(=O)c1c(O)c3c(c(O)c1C2=O)C[C@](O)(C(=O)CO)C[C@H]3O[C@@H]1C[C@@H](NC(=O)CCCCCN(C)C2(c3ccc(F)cc3)CC3CCC2C3)[C@H](O)[C@@H](C)O1` (stereo partly drawn), the growth is 73.5% (inactive).

With `NC(=NCCCC1(c2ccccc2)CCCC1)Nc1ccc(Cl)cc1`, the growth is 35.3% (inactive).

In the case of `CCC#CC[C@H](O)C/C=C1/C(=O)C=C[C@@H]1C/C=C\CCCC(=O)OC`, the growth was -35.8% (active).

In the case of `O=c1oc2c(C(F)(F)F)cccc2cc1-c1csc(Nc2ccc(OCCF)cc2)n1`, the growth was 18% (inactive).

For the compound `CNC(=O)c1cc(Oc2ccc(NC(=O)Nc3ccc(Cl)c(SC)c3)c(F)c2)ccn1`, the growth is 21.6% (inactive).

For the compound `c1ccc2[nH]c(-c3ccc(Nc4nc(N5CCCC5)nc5[nH]ncc45)cc3)nc2c1`, the growth is -48.1% (active).

Consider `CC/C=C\C/C=C\C[C@H]1C/C=C2/C(=O)C=C[C@@H]2C/C=C\CCC(=O)O1`, for which the growth is -56.9% (active).

On to `COc1ccc(CN2c3ccccc3Sc3ccccc32)cc1O`, for which the growth is 8.98% (active).

For the compound `CCOc1ccc(-n2nc(C(=O)Nc3cc(OC)c(OC)c(OC)c3)nc2-c2cc(OC)c(OC)c(OC)c2)cc1`, the growth was 85.6% (inactive).

On to `CC/C=C\C[C@H]1C/C=C2/C(=O)C=C[C@H]2C/C=C\CCCC(=O)O1`, for which the growth is 21.4% (inactive).

For the origin of these results see PubChem BioAssay (NCI).
